High-throughput results (PubChem BioAssay)
This is a sample that favours compounds with a hit; in the whole collection about 1.8% have one here.
PP5 primary – inhibitors of human protein phosphatase 5 (PP5). purified PP5c, OMFP substrate fluorescence. inhibition, % at 6.7 µM. actives 0.18% (n = 320,000). AID 1987;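 active = inhibition above the campaign's mean inhibition across all tested compounds plus 3 SD, cut at about 9.5% in these data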;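 note: 0% = DMSO only and 100% = 100 µM cantharidin control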
Target sequence (P53041 whole entry, looked up): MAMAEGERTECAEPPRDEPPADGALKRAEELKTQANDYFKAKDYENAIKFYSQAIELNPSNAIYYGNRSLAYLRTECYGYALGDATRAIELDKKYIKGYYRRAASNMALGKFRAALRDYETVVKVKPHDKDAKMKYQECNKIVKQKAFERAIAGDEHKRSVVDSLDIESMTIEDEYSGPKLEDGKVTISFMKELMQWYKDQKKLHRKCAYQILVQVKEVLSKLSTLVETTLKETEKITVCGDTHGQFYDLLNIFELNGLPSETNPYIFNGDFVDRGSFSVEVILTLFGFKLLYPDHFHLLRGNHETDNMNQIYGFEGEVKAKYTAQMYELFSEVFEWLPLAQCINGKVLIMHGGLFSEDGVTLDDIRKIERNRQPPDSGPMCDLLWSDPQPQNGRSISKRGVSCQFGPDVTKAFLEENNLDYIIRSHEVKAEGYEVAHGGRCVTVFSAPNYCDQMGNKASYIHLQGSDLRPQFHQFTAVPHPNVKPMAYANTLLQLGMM
LYPLA2 inh – LYPLA2 (human) inhibition in PME1 counter-screen | O95372 | recombinant LYPLA2, FP-Rh probe fluorescence polarization | inhibition, % at 5.9 µM | actives 0.38% (n = 320,000);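 active = inhibition above the screen-wide mean plus 3 SD, limit set per campaign, cut at about 26% in these data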;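 note: 0% = LYPLA2 with DMSO and 100% = wells lacking LYPLA2 enzyme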
PP1 inh – blocks human PP1-alpha phosphatase, a PP5 counter-screen; actives 0.9% (n = 320,000); AID 2235; purified PP1alpha, OMFP fluorescence; P62136; inhibition, % at 6.7 µM;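 active = inhibition above the mean inhibition of all tested compounds plus 3 SD, computed separately for each screening campaign, cut at about 15% in these data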
LYPLA1 counter – blocks human lysophospholipase 1, a PME1 counter-screen; O75608; recombinant LYPLA1, FP-Rh probe fluorescence polarization; inhibition, % at 5.9 µM; actives 0.16% (n = 320,000);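 active = inhibition above the mean of all tested compounds plus 3 SD, set per campaign, cut at about 14% in these data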;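 note: inhibitors block serine hydrolase probe labeling of LYPLA1 so polarization falls; 0% = enzyme with DMSO and 100% = wells lacking LYPLA1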
PME-1 primary – blocks human protein phosphatase methylesterase 1. Q9Y570. recombinant PME-1, FP-Rh probe fluorescence polarization. inhibition, % at 5.9 µM. actives 0.53% (n = 320,000). AID 2130;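 active = inhibition above the campaign mean of all compounds plus 3 SD, cut at about 26% in these data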;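 note: competitive labeling of PME-1 active site by serine hydrolase directed probe; 0% = PME-1 with DMSO and 100% = wells lacking PME-1 enzyme; inhibitors block probe labeling so polarization falls and inhibition rises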
Fam108B inh – Fam108B inhibition, counter-screen for RBBP9 inhibitors | recombinant Fam108B, FP-Rh probe fluorescence polarization | inhibition, % at 9.51 µM | actives 0.33% (n = 300,000) | AID 1947;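 active = inhibition above the screen mean inhibition plus 3 SD, computed separately per campaign, cut at about 18% in these data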;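 note: inhibitors lower polarization as less probe binds the enzyme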
* marks the source's active call; other numbers are inactive results; . = no result shown.

SMILES	PP5 primary	LYPLA2 inh	PP1 inh	LYPLA1 counter	PME-1 primary	Fam108B inh
CCN(c1ccccc1)S(=O)(=O)c1ccc(C(=O)Nc2cccc(C)n2)cc1	6	1	2	3	0	.
CCCNC(=S)N1CCC(NC(=O)c2ccc(C)cc2)CC1	0	-5	-2	-3	-2	-2
CNS(=O)(=O)c1cc(C(=O)OCC(=O)NC2CCCc3ccccc32)ccc1Cl (stereo unspecified)	2	5	1	1	28*	3
COc1ccc(S(=O)(=O)N(CC(=O)N2CCCCCC2)c2ccccc2OC)cc1	0	0	-2	0	-1	0
CCOc1ccc(OCCCC(=O)N(CC)CC(=O)Nc2c(F)cccc2F)cc1	0	-5	-3	-2	3	.
CCOC(=O)N1CCN(C(=O)c2ccc3nc(SCc4ccc(F)cc4)n(C)c3c2)CC1	3	28*	-3	-28	-4	1
COc1cccc(-c2nc(SCC(=O)Nc3nc(-c4ccccc4)c(C)s3)[nH]c(=O)c2C#N)c1	1	-20	17*	-13	-22	-17
N=C1SCC(=O)N1c1nc(-c2ccccc2)cs1	1	7	-4	3	4	10
CCN(CC)S(=O)(=O)c1ccc(C)c(NC(=O)CN2C(=O)NC3(CCCC3)C2=O)c1	0	5	0	0	-3	0
O=C(O)CCC1c2cc3c4cc2OC2Oc5cc6c(cc51)C(CCC(=O)O)c1cc5c7cc1OC(O6)c1cc6cc(c1)Oc1cc(cc(C(=O)O)c1)Oc1cc8cc(c1)C(Oc1cc(c(cc1C5CCC(=O)O)C3CCC(=O)O)OC(O4)c1cc(cc(c1)Oc1cc(cc(C(=O)O)c1)O8)Oc1cc(cc(C(=O)O)c1)Oc1cc(cc2c1)Oc1cc(cc(C(=O)O)c1)O6)O7 (stereo unspecified)	13*	-169	91*	-84	-304	-184
COc1ccc(/C=C2\C(=O)NC(=S)N2C(=O)c2ccc(C)cc2)cc1	0	-18	16*	-15	-15	-11
Oc1ccc(N=Nc2ccc3c(c2)OCCO3)c2ncccc12	3	4	16*	-3	4	4
Sc1nnc(-c2ccc(Cl)cc2)n1Cc1ccccc1	2	1	15*	-5	0	.
COc1ccc(N2CCN(C(=O)CSc3ccc(C)cc3)CC2)cc1	-2	10	-3	1	2	5
CCCc1cc(=O)n2[nH]c(C)c(-c3ccccc3)c2n1	-2	3	0	0	-6	2
S=c1[nH]nc(-c2ccc(Cl)cc2)n1Cc1ccccc1	4	-3	-12	-2	-6	4
N#Cc1cc2ccccc2nc1SCC(=O)Nc1ccccc1N1CCOCC1	1	-4	-3	-2	30*	-8
CCCCc1ccc(S(=O)(=O)NCCCN2CCCC2=O)cc1	3	0	0	3	9	3
CC(C)N=C(N)N=C(N)Nc1ccc(Cl)cc1	3	0	1	3	-3	3
CN(/N=C\c1ccc(O)c(O)c1)c1nc(-c2ccccc2)cc(-c2ccccc2)n1	4	-7	2	-15	22	21*
Cc1ccc(C(=O)Nc2ccccc2C(=O)O)cc1S(=O)(=O)Nc1ccc(Br)cc1	4	-22	16*	-14	-32	-22
CCn1c(=O)c2cc(C(=O)Nc3ccc(OC)cc3OC)sc2c2ccccc21	1	0	2	3	32*	-1
Cc1cc(OCC(=O)NCCc2c[nH]c3ccccc23)c2c(C)cc(=O)oc2c1	1	0	-3	-1	13	-1
CCN(CC)c1ccc(S(=O)(=O)N2CCOCC2)cc1NC(=O)CN1CCN(Cc2ccccc2)CC1	0	0	6	1	59*	4
Cc1ccc(OCCC(=O)N(CC(=O)Nc2ccccc2C(F)(F)F)Cc2ccco2)cc1	0	3	-1	0	3	-1
SMILES	PP5 primary	LYPLA2 inh	PP1 inh	LYPLA1 counter	PME-1 primary	Fam108B inh
Cc1ccc(OCc2nnc(SCC(=O)Nc3cccc4ccccc34)n2-c2ccccc2)cc1	8	-15	15*	-12	-14	-11
CCn1cc(C(=O)NCCCN2CCC(C)CC2)c(=O)c2cc(S(=O)(=O)N(C)C3CCCCC3)ccc21	1	2	3	5	38*	-3
O=C(CN(C(=O)CCC(=O)Nc1ccccn1)c1ccc(F)cc1)NCc1ccc(F)cc1	1	3	1	5	-4	-5
COc1ccc(C2NC(=O)c3ccccc3N2)cc1OC (stereo unspecified)	2	3	-3	2	1	1
CC(C)C(C(=O)NCC1CCCO1)N(C(=O)CNS(=O)(=O)c1ccccc1)C1CCCCC1 (stereo unspecified)	2	4	-2	3	2	0
COc1ccccc1-c1nnc(NC(=O)c2ccc(S(=O)(=O)N(C)CC3CCCO3)cc2)o1 (stereo unspecified)	3	9	17*	4	-5	-5
O=C(Nc1nnc(-c2ccco2)o1)c1cccc(Cl)c1	1	-3	2	-1	0	-2
CCc1ccc2[nH]c(=O)c(C3C(C#N)=C(N)Oc4c3ccc3cccnc43)cc2c1 (stereo unspecified)	1	3	23*	-1	-2	4
N#Cc1c(NC(=O)c2ccccc2Cl)n(Cc2ccccc2)c2nc3ccccc3nc12	6	-6	22*	-5	12	12
COC(=O)c1ccc(NC(=O)c2ccc(CN3CCOCC3)cc2)cc1	4	4	-8	0	-1	-1
COc1ccc(OCC(=O)NC(=O)c2ccccc2OC)c([N+](=O)[O-])c1	-1	3	-5	-3	3	6
Cc1[nH]c2ccccc2c1/C=N/NC(=O)c1cc(-c2ccncc2)nc2ccccc12	3	-1	-2	-12	26*	16
CCOC(=O)N1CCN(S(=O)(=O)c2ccc(C(=O)Nc3nnc(CC)o3)cc2)CC1	4	1	15	-1	1	-14
N#CCC(=O)Nc1ccc(C(=O)NCCC(c2ccccc2)c2ccccc2)cc1	3	-17	16*	-20	13	-7
O=C(O)c1ccc(N=NNc2cccc([N+](=O)[O-])c2)cc1	-2	3	-2	5	1	2
CCOc1cccc(CNc2ccc(O)cc2)c1OCc1ccccc1Cl	8	20	4	7	34*	6
CCO[C@@H]1OC(C(=O)N2CCN(Cc3ccccc3)CC2)=C[C@H](c2cn(C(C)=O)c3ccccc23)[C@H]1CCCO	1	4	0	-1	71*	4
